# From PubChem BioAssay AID504848 (National Center for Advancing Translational Sciences (NCATS), 2011)
# Screen size: about 2,300 compounds; about 1,400 (61%) were called active. About 29% were inconclusive and are not listed. Calls come from the whole dose curve; as a rule, active = well fitted inhibition curve with a large enough effect; inconclusive = small, poorly fitted or top-dose-only effect, or effect the other way; inactive = no such curve, though single readings can be large or run the other way. The set was probably picked from earlier hits. The list shows a part of the results.
# Assay: Confirmation screen for delayed death inhibitors of the malarial parasite plastid, 96 hour incubation; note: nearly all actives have a fitted effect of over 60% in size
# Conditions: P. falciparum luciferase growth in erythrocytes; series mostly up to 28.7 µM
# From the text: The goal of this screen is to discover new antimalarial compounds that act by inhibiting the development of the apicoplast in the malarial parasite Plasmodium falciparum. The biochemical processes that make this organelle essential for erythrocytic stage parasites are not well understood. However, antibiotics, such as azithromycin and tetracycline, which target the apicoplast translational machinery, have a potent antimalarial effect. […] We have developed a cell-based assay that measures parasite growth based on the expression of an integrated copy of a firefly luciferase reporter. To detect small molecules that cause this "delayed death phenotype, erythrocytes infected with the luciferase-expressing parasites were incubated with compounds for either one or two generations, corresponding to 48 and 96 hours, respectively. Compounds that inhibit parasite growth in the second generation, but not the first, should be enriched in antimalarials that target the apicoplast. Growth inhibition is detected by a decrease in luciferase activity. MLPCN Grant: R21 NS059500 Assay Provider: David Fidock and Eric Ekland, Columbia University Keywords: NIH Roadmap, MLPCN, MLI, MLSMR, qHTS, NCGC, qHTS, malaria, luciferase, viability
# Four microliters of culture medium (RPMI 1640 with 0.5% w/v Albumax (GIBCO), 24 mM sodium bicarbonate and 10 ug/mL gentamycin) were dispensed by a Multi-drop Combi into white solid 1536-well plates (Grenier) and 23 nL compound was added by a pin tool. Four microliters of infected erythrocytes (2% hematocrit, 0.1% parasitemia final concentration) in culture medium were dispensed and the plates incubated for 96 hours at 37 C in 5% CO2. Two microliters of luciferase detection reagent was added and luminescence was detected by a ViewLux (PerkinElmer) reader
# Potency is the fitted concentration of half-maximal effect.
row,SMILES,Potency
1,O=C(O)c1ccccc1Nc1ccc([N+](=O)[O-])cc1,inactive
2,COc1cc(CNC(=O)CCn2nc(C)c3c(C)n(-c4ccccc4)nc3c2=O)cc(OC)c1OC,12.6 µM (active)
3,CC(=O)/C(C#N)=C1\NC(=O)C(Cc2ccc(C)c(Cl)c2)S1 (stereo unspecified),12.6 µM (active)
4,CCN(CC)c1ccc(/C=C/c2cccc[n+]2C)c(OC)c1,0.141 µM (active)
5,S=c1[nH]nc(COc2ccccc2)n1/N=C/C(Cl)=C/c1ccccc1,12.6 µM (active)
6,Cc1ccccc1-n1c(SCC(=O)c2c(N)n(C3CC3)c(=O)[nH]c2=O)nnc1N1CCOCC1,7.94 µM (active)
7,O=C(Nc1nnc(Cc2ccc(F)cc2)s1)Nc1ccccc1F,12.6 µM (active)
8,NC(=O)CC(NC(=O)Cc1ccc(Br)cc1)c1ccc(NC2CC3CCC2C3)c([N+](=O)[O-])c1 (stereo unspecified),12.6 µM (active)
9,O[C@@H]1[C@@H](O)C=C2CCN3Cc4cc5c(cc4[C@H]1C23)OCO5 (stereo partly specified),1.58 µM (active)
10,CCCc1c(CC)c(=N)c2ccccc2n1C,0.0316 µM (active)
11,CCN1CCN(c2ncnc3c2c(-c2ccccc2)cn3-c2ccc(F)cc2)CC1,10 µM (active)
12,O=C(/C=C/c1cccnc1)c1ccc(O)cc1,11.2 µM (active)
13,O=[N+]([O-])c1ccc(C[n+]2cccc3c4ccccc4ccc32)cc1,0.126 µM (active)
14,COc1ccc(-c2c(-c3cc(OC)cc(OC)c3)n(C)c3ccc(-c4ccc5[nH]ccc5c4)cc23)cc1,6.31 µM (active)
15,Cc1cc(C)n(-c2ccc(C(=O)Nc3ccc(S(=O)(=O)NCc4ccco4)cc3)cc2)n1,8.91 µM (active)
16,O=C(/C=C/c1ccccc1)/C=C/c1ccccc1,2.51 µM (active)
17,CCc1noc(C)c1C(=O)N1CCC(CCC(=O)Nc2cccc(C)c2)CC1,6.31 µM (active)
18,COc1cc(-c2nnc(NC(=O)CCS(=O)(=O)c3ccccc3)o2)cc(OC)c1OC,12.6 µM (active)
19,C=CCN1C(=O)[C@@H]2Cc3c([nH]c4ccccc34)C(c3ccc(O)cc3)N2C1=S (stereo partly specified),12.6 µM (active)

row,SMILES,Potency
1,COc1cc(/C=C/C(=O)c2ccc(C)cc2)ccc1OCC#N,12.6 µM (active)
2,C=CCN(c1ccccc1)S(=O)(=O)c1cccc(C(=O)N2CC(C)CC(C)C2)c1 (stereo unspecified),12.6 µM (active)
3,Cc1oc(-c2ccccc2Cl)nc1CSCC(=O)N1CCCC1,11.2 µM (active)
4,COc1ccc(OC)c(C2=CC(=O)C[C@H](c3ccc4c(c3)OCO4)C2)c1,12.6 µM (active)
5,O=C(Nc1ccc(N2CCN(C(=O)c3ccco3)CC2)cc1)c1ccc(F)cc1,3.98 µM (active)
6,COc1ccc2c(CC(=O)OCC(=O)Nc3cccc(S(N)(=O)=O)c3)coc2c1,inactive
7,O=C(CCl)Nc1cccc(Oc2cnccn2)c1,3.55 µM (active)
8,Cc1cccc(-n2c(C)cc(/C=N\NC(=O)c3cccs3)c2C)c1,12.6 µM (active)
9,CC(=O)N1c2ccc(S(=O)(=O)NCCC(=O)NC3CCCC(C)C3C)cc2CC1C (stereo unspecified),14.1 µM (active)
10,CCc1ccc(-c2cn(C3CCCCC3)c(=S)[nH]2)cc1,6.31 µM (active)
11,CCOC(=O)c1c(C)sc2c1N(C(=O)CCl)c1cc(Cl)ccc1S2,2 µM (active)
12,Cc1c(O)ccc2c(CN(C)Cc3ccccc3)cc(=O)oc12,12.6 µM (active)
13,CCC1CCCCN1CCCNC(=O)c1ccc(CS(=O)(=O)c2ccc(Br)cc2)o1 (stereo unspecified),5.01 µM (active)
14,CCOCCCNC(=S)N1CCN(c2nc(-c3ccccc3)cs2)CC1,12.6 µM (active)
15,CCN(CC)C(=O)COc1coc(CN2CCN(c3cccc(Cl)c3)CC2)cc1=O,4.47 µM (active)
16,CCOC(=O)c1cc(-c2ccc(C)cc2)n(CCC(=O)NCCN(C)C)c1C,10 µM (active)
17,Cn1c(CCN2CCCCC2)nc2cc([N+](=O)[O-])ccc21,inactive
18,C/C(=N\NC(=O)c1cccc(S(=O)(=O)N2CCOCC2)c1)c1ccc(O)cc1,1 µM (active)
19,CC(=O)Oc1ccc(-c2csc(Nc3cccnc3)n2)cc1,inactive

row,SMILES,Potency
1,CC(C)C1C(=O)CC(c2ccccc2)NC1c1ccccc1 (stereo unspecified),15.8 µM (active)
2,N#C/C(=C\c1ccc(-c2ccc(C(=O)O)cc2)o1)C(=O)Nc1ccc(F)cc1,10 µM (active)
3,CC(=O)c1ccccc1OCC(O)CN1CCN(C(c2ccccc2)c2ccccc2)CC1 (stereo unspecified),3.55 µM (active)
4,CN(C)c1ccc2nc3ccc(=[N+](C)C)cc-3sc2c1,0.0631 µM (active)
5,CCC1OC(=O)C[C@@H](O)[C@H](C)[C@@H](OC2OC(C)CC(N(C)C)C2O)[C@@H](CC=O)C[C@@H](C)C(=O)/C=C/[C@]2(C)OC2C1C (stereo partly specified),1.78 µM (active)
6,CC(C)(C)c1ccc(C(=O)Nc2sc3c(c2C(=O)O)CCC3)cc1,10 µM (active)
7,CCCCCCn1c(SCCC)nc2c1c(=O)[nH]c(=O)n2C,14.1 µM (active)
8,CCc1ccc(C(=O)NNc2ccc(C)c(Cl)c2)cc1,inactive
9,Clc1ccc2nc(-c3ccccn3)c(Nc3ccc4c(c3)OCO4)n2c1,10 µM (active)
10,COc1cc(Cn2nnc3ccccc32)ccc1O,11.2 µM (active)
11,CCOC(=O)c1c(NC(=O)c2c(-c3ccccc3)noc2C)sc(C)c1-c1ccccc1,5.01 µM (active)
12,CC1=Nc2cc(C(=O)N3CCCC3)ccc2Sc2c(C)ccc(C)c21,3.16 µM (active)
13,CN1C(=O)Cc2cc(S(=O)(=O)N3CCN(c4cccc(C(F)(F)F)c4)CC3)ccc21,12.6 µM (active)
14,CCC(C)(C)NC(=O)C(c1cccc(OC)c1OC)N(CC(C)C)C(=O)CCC(=O)Nc1cc(C)on1 (stereo unspecified),7.94 µM (active)
15,CC(C)NC(=S)N/N=C/c1sc(N2CCCCC2)nc1-c1cccs1,5.01 µM (active)
16,Cc1ccc(Nc2nc(NCc3ccco3)c3ccccc3n2)cc1,2 µM (active)
17,CC#CC#Cc1cccc(=O)o1,3.98 µM (active)
18,Cc1cccc(CN2C(=O)c3ccccc3S(=O)(=O)c3ccc(C(=O)NCCCN4CCCC4)cc32)c1,1.58 µM (active)
